Experimental data published in PubChem BioAssay (NCI).
Compounds without any hit were thinned out: in the full panel of roughly 83,000, 20% have a hit.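 96-well plates, one dose, 48 hours. Percent growth reported; active if below 10.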 Activity calls are given as the source filed them.

Tests used:
Test in all cases: NCI-60 one-dose screen, 48 h (100 = growth as untreated, 0 = no growth, -100 = all killed)
Details in all cases: 10 µM unless noted
[1] = test system: HT29 colon
[2] = test system: SNB-75 CNS
[3] = test system: SNB-19 CNS
[4] = test system: U251 CNS
[5] = test system: SK-MEL-5 melanoma
[6] = test system: UACC-62 melanoma
[7] = test system: SK-MEL-28 melanoma
[8] = test system: SK-MEL-2 melanoma
[9] = test system: EKVX NSCLC
[10] = test system: SN12C renal
[11] = test system: UO-31 renal
[12] = test system: ACHN renal
[13] = test system: CAKI-1 renal
[14] = test system: A498 renal
[15] = test system: MOLT-4 leukemia
[16] = test system: LOX IMVI melanoma
[17] = test system: TK-10 renal
[18] = test system: SR leukemia
[19] = test system: CCRF-CEM leukemia
[20] = test system: PC-3 prostate

Measured: growth

Cc1ccccc1NC(=O)c1cc2ccccc2cc1O
active: [11] -8.7%
inactive: [1] 111% | [2] 76.8% | [3] 61.9% | [4] 25.9% | [5] 17.8% | [6] 14.2% | [7] 38.6% | [8] 33% | [9] 43.8% | [10] 30.2% | [12] 34% | [13] 41.4% | [14] 43% | [15] 14.2%

COc1cc(/C=C/C(=O)c2ccc(F)cc2)ccc1OCCCCCOc1cc2c(cc1OC)C(=O)N1CCCC1C=N2 (stereo not drawn)
active: [1] -18.8% | [2] -57.5% | [3] 2.88% | [4] -77.5% | [5] -78.1% | [6] -92.4% | [16] -94% | [7] -48% | [8] -18% | [9] -20.9% | [10] -2.73% | [17] -9.06% | [12] -9.07% | [13] -1.54% | [14] -65.5% | [15] -28.9% | [18] -32.6%

Cc1nn(-c2ccccc2)c2c1oc(=O)c1cc(Cl)ccc12
inactive: [1] 101% | [2] 83.7% | [3] 99.2% | [4] 105% | [5] 110% | [6] 92.3% | [16] 105% | [7] 140% | [10] 101% | [11] 102% | [17] 111% | [12] 101% | [13] 84.9% | [14] 90.9% | [19] 98.1% | [15] 134%

CCc1ccc(CCN2C(=O)c3ccccc3C2=O)nc1
inactive: [1] 109% | [2] 99% | [3] 91.7% | [4] 103% | [5] 107% | [6] 98.6% | [16] 101% | [7] 118% | [9] 91% | [10] 103% | [11] 137% | [17] 126% | [12] 105% | [14] 120% | [19] 108% | [18] 104%

Cc1ccc(C(C)C)cc1NC(=O)Nc1ccc([N+](=O)[O-])cc1
inactive: [1] 12.4% | [2] 40.9% | [3] 20.1% | [4] 15.4% | [5] 16.7% | [6] 11.7% | [7] 22.4% | [10] 10.9% | [17] 16.8% | [13] 10.5%
active: [16] 5.39% | [8] -2.75% | [11] -0.838% | [12] 7.86% | [14] 7.54% | [19] -14.5% | [15] -23% | [18] 3.13%

O=C1OC(c2ccc(-c3ccccc3)cc2)=C/C1=C/c1cccs1
inactive: [1] 125% | [2] 95.7% | [3] 131% | [4] 100% | [5] 78.2% | [6] 74.6% | [16] 99.4% | [7] 102% | [9] 78.8% | [10] 80.9% | [11] 82.9% | [17] 86.8% | [12] 85.7% | [13] 81.7% | [14] 97.1% | [15] 87.3% | [18] 91.5%
active: [19] -27.1%

Cc1cc(C)n(C(=O)c2nn(-c3ccc(Cl)cc3)cc2O)n1
inactive: [1] 97.7% | [2] 29.8% | [3] 26.3% | [4] 19.4% | [5] 79.3% | [6] 52.9% | [16] 41.4% | [7] 71.7% | [9] 66.8% | [10] 25.6% | [11] 13.7% | [17] 35.7% | [12] 33.4% | [13] 77.6% | [14] 56.2% | [19] 13%
active: [15] 9.99% | [18] 3.49%

O=C(NCCc1ccccc1)C1CCC(=O)N1Cc1ccc(Br)cc1 (stereo not drawn)
inactive: [1] 85.6% | [2] 100% | [3] 96.7% | [4] 96.7% | [5] 101% | [6] 95.4% | [16] 97.8% | [7] 99.7% | [8] 96.1% | [9] 103% | [10] 104% | [12] 107% | [13] 100% | [14] 88.3% | [18] 102%

COc1ccc2c(c1)C(=O)/C(=C/c1cccc(OCC(=O)c3ccccc3)c1)CC2
inactive: [1] 80.9% | [2] 112% | [3] 100% | [4] 76.9% | [5] 39.3% | [6] 70.2% | [16] 70.3% | [7] 106% | [8] 67.3% | [9] 75.8% | [10] 114% | [12] 94.4% | [13] 80.4% | [14] 89.2% | [15] 52.7% | [18] 11.1%
active: [11] 9.87%

Cc1ccc(C=C2C(Cl)=C(Cl)C(Cl)=C2Cl)cc1
inactive: [15] 18.3% | [18] 19%
active: [1] 8.19% | [2] -11.6% | [3] -78.3% | [4] -86.3% | [5] -94.4% | [6] -73.6% | [16] -88.7% | [7] -87.8% | [9] -10.6% | [10] -43.4% | [17] -44.6% | [12] -54.8% | [13] -35.1% | [14] -88.8% | [19] -45.2%

CC(=O)c1cc(C(=O)c2ccc3c(c2)Sc2ccccc2N3)c2c(C)cc(C)cn12
active: [1] -15% | [2] -2.02% | [5] -36.5% | [13] 9.64% | [14] -27.3% | [18] 5.45%
inactive: [3] 36.5% | [4] 14.6% | [6] 23.1% | [16] 16.6% | [7] 40.4% | [8] 26.3% | [9] 34.3% | [10] 20.7% | [11] 22.5% | [12] 12.2% | [15] 19.2%

COc1ccc(/C=C/C(=O)Nc2cccnc2Nc2ccc(F)cc2)cc1
inactive: [1] 109% | [2] 97.3% | [3] 87.9% | [4] 93.4% | [5] 87.2% | [6] 86.6% | [16] 98.9% | [7] 98.6% | [8] 120% | [9] 88.4% | [10] 89.3% | [17] 113% | [12] 104% | [13] 86.5% | [19] 112% | [15] 80.1% | [18] 88.7%

COc1ccccc1[C@H]1c2[nH]c3ccccc3c2C[C@H]2C(=O)N(CCCCCCC(=O)NO)CC(=O)N12
active: [2] -6.11% | [19] 5.22%
inactive: [1] 23.4% | [3] 67.3% | [4] 46.6% | [5] 26.6% | [6] 23.7% | [16] 32.7% | [7] 18.6% | [8] 59.5% | [10] 56.9% | [11] 44.7% | [17] 48.2% | [12] 35.1% | [13] 55.5% | [14] 31.9% | [15] 11% | [18] 19.3%

COc1ccc(-c2cn(-c3ccccc3)c(-c3ccccc3)n2)cc1OC
active: [19] -66.6%
inactive: [1] 19.4% | [2] 95.9% | [3] 117% | [4] 29.2% | [5] 74.5% | [6] 62.4% | [16] 14.5% | [7] 102% | [9] 84.9% | [10] 71.9% | [11] 52.1% | [17] 99.4% | [12] 64.4% | [13] 79.3% | [14] 104% | [15] 77% | [18] 11.3%

O=C(/C=C/c1ccc(O)c(O)c1)N1CCN(c2ccc(Cl)cc2)CC1
inactive: [1] 80.1% | [2] 72.1% | [3] 73.9% | [20] 61.7% | [5] 54.5% | [6] 81.3% | [7] 81% | [10] 69.8% | [11] 24.5% | [17] 49% | [12] 48.1% | [13] 50.5% | [14] 72.1% | [19] 32.6% | [18] 26.6%

C[C@]12CC[C@@H]3c4ccc(O)cc4CC[C@H]3[C@@H]1CC[C@@H]2NS(=O)(=O)c1cccc(Br)c1
inactive: [1] 61.6% | [2] 72.7% | [3] 95.2% | [20] 38.7% | [5] 61.3% | [6] 70% | [7] 88.3% | [10] 69.8% | [11] 36.3% | [17] 75.4% | [12] 58.9% | [13] 62.9% | [14] 65% | [15] 36.3% | [18] 27.1%

CC/C(=C\c1ccc(N(C)C)cc1)c1nc2ccccc2c(=O)[nH]1
inactive: [1] 81.7% | [2] 88.3% | [3] 102% | [20] 107% | [5] 97.4% | [6] 84.1% | [16] 94.2% | [7] 152% | [9] 93% | [10] 106% | [11] 108% | [17] 51.1% | [12] 93.4% | [14] 118% | [19] 110% | [15] 140% | [18] 77.4%
active: [8] -13.9%

S=C1SCN(Cc2ccccc2)CN1Cc1ccco1
inactive: [1] 27.4% | [2] 92.1% | [3] 101% | [20] 90.3% | [5] 87.3% | [6] 91.6% | [16] 81.6% | [7] 105% | [8] 81.1% | [10] 93.5% | [11] 78.6% | [17] 28.7% | [12] 107% | [13] 96.7% | [14] 99% | [19] 10.8% | [15] 51.6% | [18] 22%
